gsp agonist: agonists of gsp mutant (McCune-Albright syndrome); gsp mutant cells, cAMP HTRF, 30 min; Potency, µM (top dose mostly 76.9 µM), actives largely listed as activators; 0.13% of 340,000 active; AID 624287; active means well fitted activation curve with a large enough effect; inconclusive means small, poorly fitted or top-dose-only effect, or another doubt; inactive means no such curve, though single readings can be large or run the other way; cell line not stated here;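 further: phosphodiesterase inhibitor Ro 20-1724 added with compounds to block cAMP breakdown; nearly all actives have a fitted effect of over 60% in size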
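Cells stably selected in G418 were plated at 2000/well, grown 16-24 hr, then given compounds in DMSO with the PDE inhibitor […] (300 uM solution added) for 30 min at 37C; cAMP was read by HTRF.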
pAkt inh: blocks phosphorylation of Akt; Neuro2A IGF-stimulated pAkt S473 HTRF, 20 min; hits give low values; activity change, % for hits at 50 µM; 0.32% of 360,000 active; in the data active means activity change below about -80%; inconclusive means mostly about -51% to -80%
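Single-point screen (50 µM final compound) in Neuro2A cells stimulated 20 min with 6 nM IGF at 37 deg C. After lysis, Ser473-phosphorylated Akt read by HTRF (ex 330 nm, em 615/665 nm) as the 665/615 ratio.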
RXFP1 antag: antagonists of human relaxin receptor RXFP1; HEK293-RXFP1, relaxin-stimulated cAMP HTRF, 30 min; hits give low values; activity change, negative = inhibition, % at 57.5 µM; AID 1259400; Q9HBX9; 0.59% of 350,000 active;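 active means activity change of -60% or lower, but not beyond a set lower limit; inconclusive means change between -60% and -40%, or beyond the set limit; inactive means change above -40%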
Target sequence (Q9HBX9 whole entry, looked up): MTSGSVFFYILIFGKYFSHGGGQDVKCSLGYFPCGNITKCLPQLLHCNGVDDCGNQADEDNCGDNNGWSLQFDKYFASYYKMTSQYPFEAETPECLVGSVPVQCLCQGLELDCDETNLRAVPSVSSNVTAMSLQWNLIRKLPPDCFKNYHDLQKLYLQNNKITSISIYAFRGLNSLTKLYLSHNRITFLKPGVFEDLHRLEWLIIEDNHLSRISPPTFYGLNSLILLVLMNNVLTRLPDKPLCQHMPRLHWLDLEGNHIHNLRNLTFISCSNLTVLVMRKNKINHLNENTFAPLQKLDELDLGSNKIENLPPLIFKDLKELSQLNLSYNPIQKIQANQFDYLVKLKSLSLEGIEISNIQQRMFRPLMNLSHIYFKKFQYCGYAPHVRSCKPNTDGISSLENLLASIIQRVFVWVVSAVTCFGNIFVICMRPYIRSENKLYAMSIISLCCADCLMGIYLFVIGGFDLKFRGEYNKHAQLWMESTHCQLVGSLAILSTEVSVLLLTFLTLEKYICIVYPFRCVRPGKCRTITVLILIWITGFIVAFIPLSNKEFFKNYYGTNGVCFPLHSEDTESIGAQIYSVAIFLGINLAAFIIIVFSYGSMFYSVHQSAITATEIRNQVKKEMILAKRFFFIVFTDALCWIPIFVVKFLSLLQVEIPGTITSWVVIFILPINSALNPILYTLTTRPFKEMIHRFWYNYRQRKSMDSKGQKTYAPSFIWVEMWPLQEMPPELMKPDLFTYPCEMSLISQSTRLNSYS
gsp antag: gsp mutant antagonism; gsp-mutant cells, cAMP HTRF, 30 min; Potency, µM (titrated, usually from 76.9 µM), actives largely listed as inhibitors; 0.4% of 340,000 active; AID 624288; calls by dose curve; cell line not stated here;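 further: intracellular cAMP measured with PDE inhibitor Ro 20-1724 present during compound exposure; nearly all actives have a fitted effect of over 65% in size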
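G418-selected cells were plated in DMEM/10% FBS for 16-24 h at 37C, then treated with compounds plus the PDE inhibitor […] (300 uM solution added) for 30 min at 37C. Intracellular cAMP was measured by HTRF after 30 min lysis at room temperature.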
RXFP1 agonist: agonists of human relaxin receptor RXFP1; 0.3% of 370,000 active; Potency, µM (top dose mostly 57.5 µM), hits mostly activators; Q9HBX9; HEK293T-RXFP1 cAMP TR-FRET, 30 min; response scale: percent of porcine relaxin response, buffer zero; active means well fitted activation curve with a large enough effect; inconclusive means small, poorly fitted or top-dose-only effect; further: nearly all actives have a fitted effect of over 60% in size
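HEK293 cells stably expressing RXFP1, treated 30 min at 37C with compounds plus PDE4 inhibitor Ro 20174; cAMP measured by HTRF TR-FRET. Normalized to buffer and 29 nM porcine relaxin; EC50 by Hill fit.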
Hits are given with their value; – = inactive; ? = inconclusive; · = no result shown; [ ] = another dose, or the depositor's remark. This is a sample that favours compounds with a hit; in the whole collection about 1.2% have one here.

SMILES	gsp agonist	pAkt inh	RXFP1 antag	gsp antag	RXFP1 agonist
O=C(Cc1ccccc1)N/N=C/c1cc(Br)cc(Cl)c1O	–[15.4 µM]	–	-63	–	–
CCOc1ccc(C(c2c(O)cc(C)n(Cc3ccco3)c2=O)N2CCN(C)CC2)cc1 (configuration not stated)	·	·	–	·	–
CCCCCCCCC/C(=N\O)c1ccccn1	–[15.4 µM]	–	-69.3	–	–
Cc1ccc(CS(=O)(=O)c2ncc(Cl)c(C(=O)Nc3ccc(OC(F)F)cc3)n2)cc1	–[15.4 µM]	–	-65.5	?	–
CC(C)C1NC2(C(=O)c3ccccc3C2=O)C2C(=O)N(c3ccc(F)cc3)C(=O)C12 (configuration not stated)	–	-120%	–	–	–
Cc1nc(SCC(=O)OC(C)(C)C)c2c3c(sc2n1)CCCC3	·	·	–	·	–
CCCCC1NC(C(=O)O)CS1 (configuration not stated)	–[15.4 µM]	–	–	–	–
COc1ccc(NC(=O)Nc2ccc3c(c2)N(C)C(=O)CS3)cc1OC	–	–	·	–	–
CCN(CCCNC(=O)CN1N=C(c2ccc(OC)cc2)CCC1=O)c1cccc(C)c1	·	·	–	·	–
O=C(CC1C(=O)NCCN1Cc1ccc(-c2ccccc2)cc1)NCC1CC1 (configuration not stated)	–[15.4 µM]	–	-61	–	–
CC(=O)O[C@@H]1CC2C3CCc4cc(OC(=O)c5ccccc5)ccc4C3CCC2(C)[C@H]1OC(C)=O (some centres not stated)	·	·	–	·	·
Cc1ccc(NC(=O)CSc2nnc(COc3ccc(Cl)cc3)o2)cc1	·	·	–	·	–
COC(=O)c1ccc(/C=C/C(=O)OCC(=O)Nc2sccc2C(N)=O)cc1	–	–	?	28µM	·
CC1C(c2ccc3c(c2)OCO3)c2cc3c(cc2OC1N1CCOCC1)OCO3 (configuration not stated)	–	–	-72.9	–	·
COc1ccc2[nH]c3c(N4CCN(Cc5ccc6c(c5)OCO6)CC4)ncnc3c2c1	–	–	–	40µM	–
Cc1cccc2sc(N(CCCN(C)C)C(=O)CCc3ccccc3)nc12	–	–	-85	–	–
Cc1ccccc1S(=O)(=O)Cc1ccc(C(=O)N(C)C2CCCCC2)o1	?	–	–	50µM	–
Cc1nc2sccn2c(=O)c1CCN1CCC(=C(c2ccc(F)cc2)c2ccc(F)cc2)CC1	·	–	-66.8	?	–
Cc1cccn2c(=O)c(C(=O)NCCc3ccc(S(N)(=O)=O)cc3)c(O)nc12	·	·	–	·	–
CCCOc1ccc(Cn2c(=O)sc3ccccc32)cc1	·	·	–	·	–
CN(C(=O)C1CCN(S(=O)(=O)c2cccs2)CC1)c1ccccc1	–	–	–	–	–
O=C(Cc1ccc(S(=O)(=O)N2CCOCC2)s1)Nc1nc2c(s1)CCCC2	–	–	–	7.94µM	–
Cc1ccc(CNC(=O)CCc2nnc3ccc(NCCCN4CCCC4=O)nn23)cc1	–	–	–	–	?
CCN(Cc1nc(-c2ccc(OC)cc2)oc1C)S(=O)(=O)c1ccc(Cl)cc1	·	·	–	·	–
COc1ccc(NC(=O)Nc2nnc(-c3ccncc3)s2)cc1	–	–	–	35µM	–
SMILES	gsp agonist	pAkt inh	RXFP1 antag	gsp antag	RXFP1 agonist
COc1ccc(C(=O)Nc2ccc(Cl)c(Cl)c2)c(OC)n1	–	-129%	–	–	–
CC(C)(C)c1cc(CN2CCN(CCO)CC2)cc(C(C)(C)C)c1O	–	–	–	–	–
O=C(O)c1ccccc1C(=O)N1CCc2c([nH]c3ccccc23)C1C(F)(F)F (configuration not stated)	–	–	–	–	–
Cc1ccc(CN2CC(C(=O)Nc3cc(C)ccn3)CC2=O)cc1 (configuration not stated)	–[15.4 µM]	–	-118	–	–
Cc1ccc(-c2csc(NC(=O)c3c(C)noc3C)n2)cc1	–	–	–	?	–
COC(=O)[C@H](CC(C)C)N(Cc1ccccc1)S(=O)(=O)N(Cc1ccc(OC)cc1)[C@@H](CC(C)C)C(=O)OC	·	–	·	50µM	·
O=C1CC(c2ccc(Cl)cc2)CC(=O)N1	·	·	–	·	·
CCOC(=O)c1c(CSC(=N)N)n(-c2ccccc2)c2cc(Br)c(OC(C)=O)cc12	–[15.4 µM]	–	-61	–	–
O=C(NCCN1CCN(c2cccc(Cl)c2)CC1)c1ccc(CSc2nc3ccncc3[nH]2)cc1	–	–	–	31.6µM	–
O=C(O)Cc1ccc2c(c1)C(=O)c1ccccc1CO2	·	·	–	·	·
CCCC[C@]12Cc3cc(C#N)ccc3C(O1)c1c(c3cc(F)ccc3oc1=O)O2	·	·	·	·	–[11.5 µM]
C=CCN(C(=O)C1CC(=O)N(C2CCCC2)C1)c1nc(-c2ccc(S(C)(=O)=O)cc2)cs1 (configuration not stated)	–	–	–	40µM	–
O=[N+]([O-])c1cccc(NC2=NCCC2)c1	–[15.4 µM]	–	-64.5	–	–
Cc1cccc(NC(=O)c2cc(NC(=O)C3CCCCC3C(=O)O)ccc2N2CCCCC2)c1 (configuration not stated)	–	–	–	35.5µM	–
Cc1ccc(C)c(CSc2cn(CC(=O)N3CCCCCC3)c3ccccc23)c1	·	·	–	·	–
COc1cccc(CN2CCCN(S(=O)(=O)c3ccc(Br)cc3)CC2)c1	–	–	–	40µM	–
CCOc1ccc(OCC)c(NC(=O)c2cnc3c(-c4ccccc4)c(C)nn3c2C)c1	·	·	–	·	–
Cc1ccc(OCC(O)CNC2CCCC2)c(C)c1 (configuration not stated)	–	–	–	–	–
O=C(CCCn1c(=S)[nH]c2ccsc2c1=O)NCc1ccco1	–	–	-78	–	–
CC1CCCCN1CCCOC(=O)c1ccc(OC2CCCCC2)cc1 (configuration not stated)	·	·	–	·	·
Cc1nn2c(C)c(C(=O)N3CCN(c4ccccc4)CC3)cnc2c1-c1ccccc1	·	·	?	·	–
CCCn1c(SCC(=O)Nc2ccc3c(c2)OCO3)nc2c1c(=O)n(C)c(=O)n2C	–	–	–	–	–
CC(=O)c1ccc(NC(=O)Nc2ccc3c(c2)N(C)C(=O)CS3)cc1	?	–	-69.8	35.5µM	–
C(=N\Nc1nc2ccccc2[nH]1)/c1c[nH]c2ccccc12	–[15.4 µM]	–	–	40µM	–
COc1cc(OC)c(N(C)C(=O)c2cc3c(s2)-c2ccccc2OC3)cc1Cl	·	·	–	·	–
SMILES	gsp agonist	pAkt inh	RXFP1 antag	gsp antag	RXFP1 agonist
COc1cc(/C=N/NC(=O)Cn2cnc3c2c(=O)n(C)c(=O)n3C)cc(OC)c1OC	–[15.4 µM]	–	–	–	–
COc1ccc(-c2nnc3n2N=C(C)CS3)cc1	–	-84%	–	–	–
Cc1cc(Nc2cccc(C(F)(F)F)c2)n2nc(C)nc2n1	–	–	–	–	–
Cc1ccc(CNC(=O)c2c(C)oc3nc(C)nc(N4CCOCC4)c23)cc1	·	·	–	·	–
CCCC(=O)Oc1c(Sc2ccc(Cl)cc2)c(C)nn1-c1ccccc1	·	·	–	·	–
O=C(COc1ccc2c3c(c(=O)oc2c1)CCC3)NCCCN1CCOCC1	?	–	–	–	–
